The entries come from a sample that favours hits as a whole.
PI4K2A inh – PI4K2A (human) kinase inhibition. Q9BTU6. purified PI4K2A, ADP-Glo luminescence, 1 h; active compounds read low. activity change, negative = inhibition, % at 76.9 µM. actives 0.13% (n = 420,000). AID 1346378; in the data active = activity change below about -50%; inconclusive = mostly about -30% to -49%;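 also: -100% = wells without enzyme as full effect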
Target sequence (Q9BTU6 whole entry, looked up): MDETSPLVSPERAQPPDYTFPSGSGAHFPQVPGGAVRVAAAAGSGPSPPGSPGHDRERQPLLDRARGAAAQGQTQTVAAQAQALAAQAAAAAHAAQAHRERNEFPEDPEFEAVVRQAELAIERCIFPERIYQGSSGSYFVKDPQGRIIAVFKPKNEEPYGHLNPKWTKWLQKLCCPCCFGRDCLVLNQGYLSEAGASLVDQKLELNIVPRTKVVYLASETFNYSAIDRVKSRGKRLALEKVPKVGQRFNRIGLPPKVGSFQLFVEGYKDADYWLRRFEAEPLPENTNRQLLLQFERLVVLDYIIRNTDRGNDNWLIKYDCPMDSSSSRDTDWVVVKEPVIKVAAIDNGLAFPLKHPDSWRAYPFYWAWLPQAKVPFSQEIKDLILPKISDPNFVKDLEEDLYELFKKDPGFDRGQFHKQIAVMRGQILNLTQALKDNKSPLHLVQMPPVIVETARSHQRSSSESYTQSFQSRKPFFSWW
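In this quantitative HTS, ADP production by PI4K2A was quantified luminescently after 1 h at ambient temperature; 100 microM adenosine served as plate-quality control.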
PI5P4Ka inh – blocks human PI5P4K alpha kinase activity. P48426. PI5P4Kalpha enzyme, ADP-Glo luminescence, 60 min; active compounds read low. max response, %. actives 1.2% (n = 330,000); active = max response of -50% or lower; inconclusive = between -30% and -50%; inactive = -30% or higher; also: value at the top dose of about 77 µM
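Quantitative HTS of the MLSMR library against PI5P4Kalpha with substrate. ATP added last at 5 microM final; room temperature, 60 minutes. Remaining ATP depleted, ADP converted and read as luminescence.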
Tb PGK inh – blocks T. brucei phosphoglycerate kinase; P07378; Potency, µM (series often up to 57.5 µM), for the others: top-dose activity change, negative = inhibition, most hits filed as inhibitors; PGK/GAPDH coupled, Kinase-Glo luminescence, 60 min; actives 0.043% (n = 380,000); active = well fitted inhibition curve with a large enough effect; inconclusive = small, poorly fitted or top-dose-only effect; inactive = no such curve, though single readings can be large or run the other way; also: potency is read from the fitted curve at half-maximal effect; nearly all actives have a fitted effect of over 60% in size
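Luminescent ATP detection (Kinase-Glo Plus) follows a 60-minute room-temperature incubation, with wells lacking PGK as controls. Buffer: 100 mM TEA (pH 7.6), 5 mM MgCl2, 0.01% Tween-20. Coupling enzyme GAPDH (100 nM final) supplies unstable 1,3-BPG in-well.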
Pin1 inh – human Pin1 inhibition. Q13526. Pin1 FP peptide displacement, HiFluor488, 10 min. Potency, µM (top dose mostly 115 µM), for the others: at the highest dose activity, negative = inhibition, usual class: inhibitors. actives 0.009% (n = 390,000); active = well fitted inhibition curve with a large enough effect in the polarisation, with a control signal flat, not every such curve was filed as active; inconclusive = small, poorly fitted or top-dose-only effect, or effect the other way, or a change in a side signal; inactive = no such curve, though single readings can be large or run the other way; the % refers to the polarisation; also: potency is read from the fitted curve at half-maximal effect
Target sequence (Q13526 whole entry, looked up): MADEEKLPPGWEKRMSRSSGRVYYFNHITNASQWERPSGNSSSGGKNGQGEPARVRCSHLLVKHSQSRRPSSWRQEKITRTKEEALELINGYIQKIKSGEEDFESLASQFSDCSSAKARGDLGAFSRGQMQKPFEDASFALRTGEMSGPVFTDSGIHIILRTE
* hit, by the source's call; i = inactive; ? = inconclusive; / = no result shown; [ ] = remark or other dose. Unless noted, % is scaled to controls: 0 for no effect and ±100 for the full control effect.

SMILES | PI4K2A inh | PI5P4Ka inh | Tb PGK inh | Pin1 inh
O=C(O)c1cccc(Cn2c(Cl)c(/C=N/NC(=O)c3cc4ccccc4cc3O)sc2=O)c1 | -6.8 | -72.8* | ? | ?
COc1ccc(C2Nc3ccccc3C(=O)N2Cc2ccccc2)cc1COc1ccc(Cl)cc1 (centres undefined) | / | / | / | 7.9%
CC(C)CC(=O)Nc1nc(=S)ss1 | 2.2 | -53.2* | -3.9% | 0.9%
NC(=S)NNC(=S)Nc1ccccc1 | 3.5 | -70.2* | 6.1% | -1.6%
COc1ccc(C=C2OC(=O)C(C(C)=O)=C2O)cc1 | -9.6 | -54.2* | -5.8% | /
O=C(NN=Cc1c[nH]c2ccccc12)NN=Cc1c[nH]c2ccccc12 | 1.0 | -88.6* | -6.0% | /
N#Cc1cccc(N=c2ssnc2Cl)c1 | -3.4 | -76.9* | -9.3% | -2.4%
CCCCCCSc1ccc([C@@H]2[C@@H]3C(=O)N(CC)C(=O)[C@@H]3[C@]3(C(=O)OC)CCCCN23)cc1 | -51.8* | 11.2 | -8.2% | 13.0%
Cc1ccc(-c2cc(-c3ccc(C)o3)nc(N)c2C#N)cc1 | -3.3 | -90.1* | -7.4% | ?
N#C/C(=C\c1c[nH]c2ccccc12)C(=O)c1ccc(O)c(O)c1 | 3.7 | / | / | /
CCN(CC)CCCNC(=O)c1c(C)oc2ncnc(N3CCOCC3)c12 | -0.1 | / | i | -6.5%
COCCNc1nc(NCc2cccc(OC)c2OC)c2sccc2n1 | -0.9 | 2.8 | / | /
O=C(Nc1cc(C(F)(F)F)ccc1Cl)C(O)Cc1ccccc1 (centres undefined) | / | / | / | -2.5%
CCOc1ccc(NC(=S)NNC(=S)Nc2cccc(C(F)(F)F)c2)cc1 | -0.5 | -17.6 | -2.0% | -2.2%
CC(c1ccccc1)N1C(=O)c2ccc(C(=O)Nc3ccc(Br)cc3C(=O)O)cc2C1=O (centres undefined) | -0.2 | -56.8* | -10.6% | -5.7%
Cc1cc(N2CCOCC2)c2c(N)cc(C)c(C)c2n1 | 0.5 | 8.6 | -1.5% | -0.6%
C/C=C(/C(=C/C)c1ccc(OC(C)=O)cc1)c1ccc(OC(C)=O)cc1 | -1.0 | / | / | /
COc1ccc(Cc2c(-c3ccco3)nc3c(C)cc(Br)cn23)c(C)c1 | -1.0 | ? | / | /
OCC1O[C@H]([S-])[C@H](O)[C@@H](O)[C@@H]1O.[Au+] (some centres undefined) | -55.1* | / | / | /
CCCCOC(=O)CSc1nc(N)c(C#N)c(-c2ccc(OC)cc2)c1C#N | -1.3 | -0.4 | 0.0% | 30.6%
Cc1c(Br)c(=O)oc2c(Br)c(O)c(O)cc12 | -2.9 | -62.9* | ? | ?
CCOC(=O)CNC(=O)N(C)[C@H]1C[C@H]2c3[nH]c4ccccc4c3CCN2C(=O)[C@H]1[C@H](C)O | -1.9 | -3.0 | / | /
CN(C)C=Nc1c(Br)cc(Br)c2nonc12 | -56.5* | -3.5 | -3.3% | ?
CS(=O)(=O)C1=NSC2=NC(=O)/C(=C\c3ccc(OS(=O)(=O)c4ccccc4)cc3)C(=N)N21 | -14.2 | -62.5* | -12.0% | 1.4%
CCn1c(N)c(C(=O)NC)sc1=S | -1.1 | -58.5* | i | -2.9%
SMILES | PI4K2A inh | PI5P4Ka inh | Tb PGK inh | Pin1 inh
CCS(=O)(=O)C1=NSC2=NC(=O)/C(=C\c3ccc(OS(=O)(=O)c4ccccc4)c(OC)c3)C(=N)N21 | -6.0 | -66.6* | -1.9% | 15.5%
O=C1Cc2cc(S(=O)(=O)N3CCN(c4ccc(Cl)cc4)CC3)ccc2N1 | / | / | / | -7.8%[230 µM]
Cc1ccc(Nc2nnc(C)c(=O)[nH]2)cc1 | -3.6 | -4.1 | i | 4.2%
O=C(CSc1nnc(SCc2ccccc2)s1)N/N=C/C=C/c1ccco1 | -21.8 | -96.1* | -9.5% | ?
O=S(=O)(c1ccccc1)N1CCN(c2nc(C3CC3)nc3ccccc23)CC1 | / | / | / | -17.2%
CC(=O)Nc1ccc(S(=O)(=O)Nc2nc3ccccc3nc2Nc2ccc(C(=O)O)c(O)c2)cc1 | -10.6 | -71.3* | ? | /
COc1ccc(/C=C/C(=O)OCC(=O)NCCC2=CCCCC2)cc1 | 4.1 | -5.1 | -6.7% | 0.0%
CCC(=O)OC1(C)C(=O)C=C2C=C(c3ccc(C#N)cc3)OC=C2C1=O (centres undefined) | -4.9 | -67.7* | -12.7% | -19.7%
O=C(O)c1cc(O)c2c(c1)[C@@H]([C@H]1c3cc(C(=O)O)cc(O)c3C(=O)c3c(O[C@@H]4O[C@H](CO)[C@@H](O)[C@H](O)[C@H]4O)cccc31)c1cccc(OC3O[C@H](CO)[C@@H](O)[C@H](O)[C@H]3O)c1C2=O (some centres undefined) | -25.9 | -88.8* | ? | /
N#C/C(=C\c1ccc(-c2ccccc2C(=O)O)o1)c1nc2ccccc2[nH]1 | -3.0 | -69.5* | 7.2% | ?
Cc1cc2c(=O)n(C)c(SCC(=O)Nc3ccccc3)nc2s1 | -3.2 | -10.7 | -7.3% | 6.1%
Cc1ccc(-c2ccc(/C=C3/NC(=O)NC3=O)o2)cc1[N+](=O)[O-] | -3.8 | -10.3 | 5.6% | ?
Cc1[nH]n(-c2ccccc2)c(=S)c1C=NCCCN=Cc1c(C)[nH]n(-c2ccccc2)c1=S | 0.5 | -75.7* | 0.9% | -10.3%
O=S1(=O)C[C@H](N2CCC[C@@H]2CO)[C@@H](COCc2ccccc2)N1 | -1.3 | -2.6 | / | /
Fc1ccc(C(c2ccc(F)cc2)N2CCNCC2)cc1 | 2.3 | / | / | /
CN1CCCC1CCNc1ncnc2ccc(-c3ccc4c(c3)OCO4)cc12 (centres undefined) | / | / | / | -6.2%
CC(/C=N/n1c(-c2cc(C)[nH]n2)n[nH]c1=S)=C\c1ccco1 | -1.3 | -51.5* | -4.9% | ?
N#Cc1c(N)n(-c2ccc(N)cc2)c2nc3ccccc3nc12 | 3.1 | -5.5 | -6.7% | 7.4%
Cc1ccc(NC(=O)CN2C(=O)N/C(=C\c3cccn3-c3cccc(C(=O)O)c3)C2=O)cc1 | -4.6 | -75.5* | ? | -2.3%
Clc1ccc(-c2nnn3c2nc(NCc2ccc4c(c2)OCO4)c2ccccc23)cc1 | 0.5 | / | -1.1% | -0.8%
NC(=O)N1CCN(c2nc(-c3ccc(Br)cc3)cs2)CC1 | / | / | / | -3.1%
CCc1ccc(NC(=O)c2cnn3c(C)cc(C)nc23)cc1 | / | / | / | -3.5%
COc1ccc2ccccc2c1C(=O)/C=C\c1ccoc1 | -2.1 | -53.0* | -13.5% | -3.5%
N/C(=N\OC(=O)c1ccc2ccccc2c1)c1ccncc1 | -6.8 | 4.5 | -7.8% | 24.8%
Oc1cccc(C=NCc2ccccc2)c1O | -10.1 | -58.4* | -2.1% | ?
SMILES | PI4K2A inh | PI5P4Ka inh | Tb PGK inh | Pin1 inh
C#CCOCCOCCOCCNc1nc(N2CCN(C(=O)[C@H]([C@@H](C)CC)n3cc(CCC(=O)O)nn3)CC2)nc(N2CCN(C(=O)[C@H](CCCCN)n3cc(CCCC)nn3)CC2)n1 | -3.3 | 2.0 | 3.5% | 2.1%
CN(C)C(=O)c1cccc(-c2cnc3c(NC=O)cc(-c4ccccc4N(C)C)cn23)c1 | -6.0 | ? | / | /
Nc1c(O)ccc2c1C(=O)c1ccccc1C2=O | -22.7 | -56.9* | ? | ?
COc1ccc2[nH]c(C(=O)O)c(CCN3C(=O)c4ccc(C(=O)O)cc4C3=O)c2c1 | 1.0 | -60.3* | -7.3% | -4.7%
Nc1ccc([N+](=O)[O-])c(C(F)(F)F)c1 | 1.2 | / | / | /
CNc1ncnc(Sc2nc(N)nc3nc[nH]c23)c1[N+](=O)[O-] | -5.2 | -22.6 | -2.3% | 4.2%
